From PubChem BioAssay
Most compounds without a hit are left out; they make up all but 17% or so of the library.
ATXN viability: viability counter-screen for ATXN expression inhibitors; S2 cells (HEK-293 line with an ATXN2-luciferase reporter) viability, CellTiter-Fluor protease fluorescence, 24 h; Potency, µM (series often up to 56.7 µM), usual class: cytotoxic; actives 0.49% (n = 400,000); note: nearly all actives have a fitted effect of over 40% in size
DT40 TDP1 no CPT: qHTS for Inhibitors of human tyrosyl-DNA phosphodiesterase 1 (TDP1): qHTS in cells in absence of CPT; DT40 Tdp1-/- hTDP1 cells, no CPT, ATP luminescence, 48 h; Potency, µM (titrated, usually from 46.2 µM), usual class: inhibitors; actives 15% (n = 420,000); note: nearly all actives have a fitted effect of over 55% in size
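A cellular qHTS used chicken DT40 cells lacking endogenous Tdp1 but carrying stably transfected human TDP1. Compounds were applied without camptothecin, and cell growth kinetics were judged by ATP-dependent luminescence after ≥48 hr.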
TGFb SMAD3 inh: inhibitors of TGF-b signaling | HepG2 CAGA-GFP TGF-b/SMAD3 reporter, GFP fluorescence, 18 h; TGF-beta stimulated, 500 pg/mL final | Potency, µM (doses to about 46.1 µM), usual class: inhibitors | actives 1.2% (n = 410,000); note: nearly all actives have a fitted effect of over 65% in size
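Smad-responsive CAGA-GFP expression was quantified in HEPG2 cells exposed to compounds and 500 pg/mL final TGF-beta for 18 h at 37 degrees C; unstimulated wells defined full inhibition.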
ATXN2 expr inh: reduces ATXN2 reporter expression in HEK-293 cells; HEK-293 ATXN2-luciferase reporter, luminescence, 24 h; Potency, µM (doses to about 57 µM), usual class: inhibitors; actives 0.72% (n = 360,000); note: nearly all actives have a fitted effect of over 55% in size
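ATXN2-luciferase reporter cells (luciferase flanked by upstream and downstream ATXN2 gene portions) were treated 24 h at 37 °C with compounds at up to 57 uM. SteadyGlo luminescence gave expression; GF-AFC fluorescence gave viability.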
TDP1 cell CPT: DT40-hTDP1 cell growth loss with CPT. chicken DT40 Tdp1-/-;hTDP1 cells + 20 nM CPT, ATP luminescence, 48 h. Potency, µM (titrated, usually from 46.2 µM), usual class: inhibitors. actives 12% (n = 420,000). AID 686979; note: nearly all actives have a fitted effect of over 55% in size
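Chicken DT40 Tdp1-/- cells complemented with human TDP1, 400 cells/well, exposed to compounds plus 20 nM camptothecin for at least 48 h at 37 C; viability read as ATP content by CellTiter-Glo luminescence.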
HepG2 viability: kills HepG2 cells in TGF-b inhibitor counter-screen; HepG2 CAGA-GFP viability, ATP luminescence, 18 h; Potency, µM (titrated, usually from 46.1 µM), usual class: cytotoxic; actives 0.76% (n = 410,000); AID 588856
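CellTiter-Glo luminescence gave cytotoxicity after 18 hours at 37 degrees C. The cells were HepG2 CAGA-GFP in 1% FBS DMEM, stimulated with 500 pg/mL TGF-beta after compound addition. %Activity was normalised to no-cell wells (complete cell-killing) and DMSO (no toxicity), and curves were fitted and classified.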
Numbers stand for hits; – = inactive; ? = inconclusive; · = no result given; [ ] = remark or other dose. Calls come from the whole dose curve; as a rule, active = well fitted curve in the direction sought with a large enough effect; inconclusive = small, poorly fitted or top-dose-only effect, or another doubt; inactive = no such curve, though single readings can be large; an effect the other way counts as inactive or inconclusive.

SMILES	ATXN viability	DT40 TDP1 no CPT	TGFb SMAD3 inh	ATXN2 expr inh	TDP1 cell CPT	HepG2 viability
COc1cccc(-c2sc3ccc(OC)cc3c2-c2ccc(OCCN(C)C)cc2)c1	?	16µM	?	?	23µM	14µM
Cc1ccc2ncc(S(=O)(=O)c3ccccc3)c(N3CCCCC3C)c2c1 (stereo not given)	–	18µM	?	?	23µM	–
CCn1c(-c2ccccc2F)nc2cc(C(=O)N3CCNC(=O)C3CC(=O)OC)cc(NC(C)=O)c21 (stereo not given)	–	–	·	·	–[9.04 µM]	·
OCC(O)CO	·	–	·	·	–	·
COCC(=O)N(Cc1cc2ccc(C)cc2[nH]c1=O)c1ccc(C)cc1C	–	–	–	–	–	–
Cc1ccccc1NC(=O)Nc1nc(C(N)Cc2ccccc2)cs1 (stereo not given)	?	23.1µM	?	?	23.1µM	–
CCc1cc2c(=O)c(-c3ccc4c(c3)OCCO4)c(C)oc2cc1OS(C)(=O)=O	–	25.9µM	?	–	?	–
COc1cccc(-c2sc3ccc(OC)cc3c2-c2ccc(OCCN3CCOCC3)cc2)c1	–	?	–	–	16µM	–
Cc1ccc(Nc2nc(Cl)nc(NC(C)(C)C)n2)cc1	–	23µM	–	·	?	–
CCOC(=O)C1=C(C)N=C2SCCC(=O)N2C1c1ccc(OCc2ccccc2)c(OC)c1 (stereo not given)	?	?	–	–	?	–
COc1cccc(C2CC(c3cccs3)=NN2C(=O)CSc2nc3c(cnn3-c3ccc(F)cc3)c(=O)[nH]2)c1OC (stereo not given)	–	23.1µM	–	–	23.1µM	–
Cc1csc(NC(=O)CSc2ccc3nnc(CCNS(=O)(=O)c4ccccc4)n3n2)n1	–	?	–	–	–	–
CC(C)(C)c1ccc(OC(=O)Nc2ccc(O)c(C(=O)O)c2)cc1	–	–	–	·	–	–
COc1ccc2c(c1)nc(N)n2Cc1ccccc1	–	?	–	–	?	–
COc1cccc(N2CCN(C(=O)c3cnc4c(-c5ccccc5)c(C)nn4c3C)CC2)c1	·	?	–	·	14.6µM	–
CCOc1ccc(/C=C/c2nc(C#N)c(NCCCN(C)C)o2)cc1	–	?	?	–	20.6µM	–
Cc1ccc(NS(=O)(=O)c2ccc(NC(=O)c3cccs3)cc2)cc1	–	?	–	–	?	–
COc1cccc(/C=C/C(=O)NCCc2ccc(OC)c(OC)c2)c1	?	?	–	–	?	–
Cc1ccc(-n2cccn2)c(CN2CCCC(CNC(=O)c3ccc(F)cc3)C2)c1 (stereo not given)	–	11.6µM	?	–	?	–
COc1ccc(C(CNC(=O)c2cccc(N(C)C)c2)N2CCCC2)cc1 (stereo not given)	?	?	–	–	23.1µM	–
CCC1Sc2ccc(S(=O)(=O)Nc3ccc(OC)cc3)cc2NC1=O (stereo not given)	?	?	?	·	?	–
Cc1ccc(CNCCCn2cnc3c(OCc4ccccc4)ncnc32)o1	–	?	–	–	?	–
COc1cc(NC(=O)C2CCN(S(=O)(=O)c3c(C)noc3/C=C/c3ccccc3F)CC2)cc(OC)c1OC	·	23µM	–	·	?	–
COc1ccc(NC(=O)CSc2ccc3nc(-c4ccccc4)cn3n2)cc1OC	–	–	–	–	–	–
CCOC(=O)Cn1c(S(=O)(=O)Cc2ccccc2Cl)nc(-c2ccccc2)c1-c1ccccc1	–	15µM	–	–	16µM	–
